TWEAK-Fn14 inh = TWEAK-Fn14 signaling inhibition. AID 1159606. TWEAK-stimulated Fn14 reporter cells, luciferase luminescence, 8 h. hit rate 2% among 360,000. inhibition, % at 10 µM; in the data active = inhibition above about 50%
MITF TRPM1 inh = inhibitors of MITF-driven TRPM1 promoter in melanoma cells. SK-MEL-5 TRPM1 promoter luciferase, 24 h. inhibition, % at 12.5 µM. hit rate 0.83% among 330,000. AID 488899;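 active = mean inhibition across replicates of 60% or more, whatever share of single replicates reaches that level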
MITF act = activators of MITF-driven TRPM1 promoter activity in SK-MEL-5 cells. SK-MEL-5 TRPM1-promoter luciferase, 24 h; % of positive control, neutral wells = 0. activation, % at 12.5 µM. hit rate 0.75% among 300,000;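 active = mean activation of at least 80% with every replicate also reaching 80%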;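 note: 0% = neutral control wells and 100% = parthenolide positive control wells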
EBV LMP1 NFkB = reduces LMP1-driven NF-kappaB luciferase signal; LMP1-induced NF-kappaB luciferase reporter cells, luminescence; inhibition, % at 12.5 µM; hit rate 0.69% among 350,000; AID 504558; in the data active = inhibition above about 41%;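 note: 0% = neutral control wells and 100% = reference inhibitor control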
LGR2 antag = inhibitors of bursicon-induced Drosophila LGR2 receptor cAMP signaling | HEK293 LGR2, CRE-luciferase, bursicon-stimulated, 4 h | inhibition, % at 9.99 µM | hit rate 0.35% among 380,000 | AID 720647;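 active = drop in luminescence signal, shown as inhibition above about 50% in the replicate tests, limit read from the data, passing the limit was not always enough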;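 note: agonist challenge used bursicon conditioned medium at about half maximal strength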
TROY signal inh = inhibitors of TROY-dependent NF-kB signaling | AID 1347056 | Q293 LMP1-TROYcd NF-kB luciferase reporter, 4 h | inhibition, % at 10 µM | hit rate 0.98% among 360,000;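 active = compounds whose plate-normalised and pattern-corrected inhibition of the luciferase reporter signal at the single screening dose is 50% or more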
Numbers without * were called inactive; ? = inconclusive; . = no result given; ! = not active in a repeat. An excerpt weighted towards active compounds, which were near 3% of everything screened.

SMILES | TWEAK-Fn14 inh | MITF TRPM1 inh | MITF act | EBV LMP1 NFkB | LGR2 antag | TROY signal inh
COc1cccc(CNCc2ccc(OC)cc2OC)c1 | -5 | 7 | -5 | 6 | 19 | 9
O=C(O)/C=C/c1ccc(Cn2ccnc2)cc1 | 23 | 0 | 1 | 60*! | 13 | 3
O=C(Nc1ccncc1)c1c(Cl)cccc1Cl | 55* | 17 | -13 | 9 | 34 | 30
COC(=O)C[C@@H]1CC[C@@H]2[C@@H](COc3ccc(NC(=O)Nc4cc(C)cc(C)c4)cc3C(=O)N2C)O1 | . | . | . | . | 1 | .
COc1cc(/C=C2\SC(=O)N(CC(=O)Nc3ccccc3F)C2=O)cc(Cl)c1O | 18 | 9 | . | 7 | 32 | 54*
COc1ccc(NC(=O)c2ccc(F)cc2)cc1S(=O)(=O)Nc1cc(C)ccc1Br | 60* | 10 | -10 | 1 | 25 | 44
O=C(CNc1ccc2ccccc2c1)N/N=C/c1ccc(C(=O)O)cc1 | 53* | 17 | -15 | -15 | -14 | 19
CN1CCc2c(sc3nc(SCC(N)=O)n(-c4ccccc4)c(=O)c23)C1 | 57* | 0 | 2 | -4 | . | .
CC(C(=O)N1CCCCCC1)N(c1ccc(Cl)cc1)S(C)(=O)=O (stereo not given) | 1 | 4 | 0 | -13 | 9 | 2
CCCCNc1c(-c2cccc(-c3ccc(OC)cc3)c2)nc2ccc(C)cn12 | 0 | -3 | -1 | 7 | 68* | 32
CC(C)(C)n1ncc2c(=O)n(CC(=O)Nc3ccc(Cl)cc3)cnc21 | -7 | 5 | -7 | 4 | -3 | 5
CCN(CC(=O)NCc1cccs1)C(=O)c1ccc(-c2ccc(F)cc2)o1 | 80* | 3 | -3 | -4 | 8 | 12
CSc1ccccc1OCc1cc(C(=O)N(C)Cc2ccc(C)o2)no1 | -5 | -98 | 99* | -22 | -52 | -31
CC(C)Cc1ccc(/C=C/C(=O)N2CCOCC2)cc1 | -30 | -96 | 103* | -20 | -91 | -58
Cc1cc(C(=O)Cn2nnc3ccccc3c2=O)c(C)n1-c1ccccc1F | 73* | -2 | 1 | -1 | ? | 82*
CC(=O)c1cccc(NC(=S)NC(=O)c2ccccc2Br)c1 | -25 | -11 | 12 | -2 | -10 | -21
Cc1ccc(NC(=O)c2cn(-c3cccc(C)n3)cn2)cc1 | -6 | -113 | 106* | -20 | . | -11
Cc1[nH]c2ccccc2c1CC#N | -17 | 0 | . | 4 | 1 | 5
COc1nc(OC)nc(Oc2ccc(Cl)cc2[N+](=O)[O-])n1 | -1 | 14 | -12 | -5 | -9 | 11
CCN(Cc1ccccc1)S(=O)(=O)c1ccc(C(=O)N(CCCN(C)C)c2nc3cc(OC)ccc3s2)cc1 | -8 | 63* | -62 | 0 | 3 | 20
CN1N=C2c3ccccc3CCC2C1c1ccc(F)cc1 (stereo not given) | 53* | . | . | . | -73 | 60*
CC(=O)Nc1ccc(C(=O)N/C(=C/c2ccccc2)C(=O)Nc2cccc(C(=O)O)c2)cc1 | -20 | -10 | 10 | -8 | -15 | -21
O=C(N/N=C/c1ccc2c(c1)OCO2)c1ccc2c(c1)OCCO2 | 2 | -42 | 44 | -28 | 5 | -53
COc1ccccc1CNC(=O)CCc1cn(C)c2ccccc12 | -3 | 20 | -16 | 74* | -11 | -10
O=Cc1ccc(Sc2nnc(-c3ccccc3)o2)c([N+](=O)[O-])c1 | -21 | -17 | 9 | 9 | . | -1
SMILES | TWEAK-Fn14 inh | MITF TRPM1 inh | MITF act | EBV LMP1 NFkB | LGR2 antag | TROY signal inh
Clc1ccc(/C=N/N2CCCCC2)cc1 | -22 | -84 | 94* | -34 | -20 | -33
COc1ccc2c3c([nH]c2c1)[C@H](CO)N(C(=O)Cc1ccccc1)CC31CCN(C(=O)Cc2ccccc2)CC1 | . | . | . | . | -11 | .
Cc1cc(C(=O)CN2C(=O)c3ccccc3S2(=O)=O)c(C)n1C(C)C | 93* | 35 | -40 | 70* | 76* | 84*
CCN1CCN(CC(=O)Nc2sc3c(c2C#N)CCC(C)C3)CC1 (stereo not given) | 78* | -11 | 11 | -12 | 6 | .
CN(CC(=O)N1CCN(c2ccccn2)CC1)S(=O)(=O)c1ccc(Br)cc1 | 92* | 3 | -2 | 5 | . | .
C[C@H]1CN([C@@H](C)CO)S(=O)(=O)c2ccc(-c3ccncc3)cc2O[C@@H]1CN(C)Cc1cccnc1 | . | . | . | . | -1 | .
CCOc1ccc(CNC(=O)C2CCCN(S(C)(=O)=O)C2)cc1OC (stereo not given) | 92* | 18 | -20 | 1 | -9 | -14
C/C=C/c1cnc2c(c1)C(=O)N([C@H](C)CO)C[C@@H](C)[C@@H](CN(C)C(=O)C1CC1)O2 | . | . | . | . | 2 | .
CN(C)CC(=O)Nc1ccc2c(c1)[C@H]1C[C@H](CC(=O)NCc3ccc(Cl)cc3)O[C@H](CO)[C@H]1O2 | . | . | . | . | 12 | .
CC(=O)Nc1ccccc1OCC(=O)c1cc(C)n(Cc2cccs2)c1C | 64* | 18 | . | -20 | . | 36
COC(=O)c1cc2n(n1)CCN(Cc1ccc(C)cc1)C2=O | 2 | -11 | 9 | 6 | -3 | 2
Cc1[nH]c2ccccc2c1C(C#N)(C#N)C1C(=O)c2ccccc2C1=O | 97* | 39 | -42 | 5 | 12 | 53*
O=C(C[n+]1ccccc1)c1ccc(-c2ccccc2)cc1 | -20 | 6 | -6 | 9 | -22 | -65
O=C(Nc1ccc(OCC(=O)N2CCOCC2)cc1)c1ccccc1Cl | -13 | -39 | 42 | 51* | 24 | -40
COc1ccc(NC(=O)N2CCCC(c3nc(-c4ccc(C(C)C)cc4)no3)C2)cc1 (stereo not given) | 59* | 16 | -11 | -25 | . | 69*
Cc1ccc2oc(C(=O)Nc3nnc(C)s3)c(C)c2c1 | 31 | -39 | 44 | -4 | . | -21
NC(=O)c1sc2nc(-c3ccccc3)c3c(c2c1N)CCCC3 | 8 | 2 | 0 | -6 | 0 | 17
Cc1ccc(-n2nnnc2Sc2ccc(S(=O)(=O)NCCN(C)C)cc2[N+](=O)[O-])cc1 | 97* | 92* | -91 | 47* | . | 33
COc1ccc(-c2cn[nH]c2-c2ccc(OCc3ccccc3)cc2O)cc1 | 63* | -3 | 1 | 20 | 9 | 31
Cc1ccc(S(=O)(=O)Nc2ccc3c(c2)C(=O)N([C@@H](C)CO)C[C@@H](C)[C@H](CN(C)Cc2ccncc2)OCCCC[C@H](C)O3)cc1 | . | . | . | . | 4 | .
CC(=O)Nc1cccc(-c2cc(NC=O)c3ncc(-c4cccc(C(C)=O)c4)n3c2)c1 | 32 | . | . | . | -7 | 3
O=S(=O)(c1ccccc1)N1CCN(c2cc(-c3ccccc3)nc3ncnn23)CC1 | 70* | 49 | -48 | 43* | . | 32
